Laboratory results from PubChem BioAssay (NCATS).
Records with an inconclusive call do not appear. Entries that show only a call come without a potency. The source made the active and inactive calls. Calls follow the shape of the dose curve; as a rule, active = well fitted cell-killing curve with a large enough effect; inconclusive = small, poorly fitted or top-dose-only effect, or effect the other way; inactive = no such curve, though single readings can be large or run the other way.

Assay: qHTS of pediatric cancer cell lines to identify multiple opportunities for drug repurposing: Confirmatory screen for NB-EBc1 cells (AID 1347115);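 also: cells exposed to compound for 48 h before the viability read; nearly all actives have a fitted effect of over 45% in size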
Settings: NB-EBc1 neuroblastoma cells, viability (cytotoxicity); series mostly up to 45.9 µM
From the text: Drug repurposing or repositioning has been offered as a strategy for drug development in oncology programs. This approach has special potential for childhood cancers and other rare or orphan diseases, where the expected return on new drug development has been a disincentive to pharmaceuticals.
In this project we exploit the poly-pharmacology of drugs to discover new indications via phenotypic screening of a panel of 19 well-characterized cell lines derived from solid tumors seen in children and adolescents. The goal is to identify approved drugs with previously unrecognized anticancer properties that has the potential to reveal new mechanisms and biological processes involved in carcinogenesis or drug resistance. We employed a titration-based paradigm (quantitative high-throughput screening or qHTS), where all compounds were tested at multiple concentrations for their effect on cell viability. Concentration-response curves (CRCs) were derived directly from the primary screen, and both potency and efficacy values were used to identify compounds with robust bioactivity profiles. We screened the NIH Chemical Genomics Center (NCGC) Pharmaceutical Collection (NPC) and Mechanism Interrogation Plate (MIPE) small molecule collections of approved and investigational compounds against these cell lines; and measured metabolically active cells after 48 hours of compound treatment as a proxy for cell viability.
Assay Submitter: Nathalia J. Martinez, National Center for Advancing Translational Sciences, National Institutes of Health, Rockville, MD, USA; email: natalia.martinez@nih.gov
[1] Shen, M et al. Quantitative high-throughput phenotypic screening of pediatric cancer cell lines identifies multiple opportunities for drug repurposing. Oncotarget 2017 Dec 19;9(4):4758-4772. PMID 29435139.
The cells were obtained from University of North Carolina (UNC), Pediatric Preclinical Testing Program (PPT), and Coriell Institute (CI).
qHTS cell viability assay:
Cells were assayed in growth media at a density of 500-1,000 cells/well. Five microliters of cells were dispensed into 1,536-well, white, solid-bottom, TC-treated plates (Greiner Bio One) using a multidrop dispenser and incubated at 37 degrees C, 5% CO2, under a humidified atmosphere for 5 hours. Twenty-three nanoliters of compounds and controls (neutral control DMSO or positive control bortezomib at final concentration of 2.3 µM) were subsequently transferred by Kalypsys pintool. For primary screens, the MIPE collection was tested at 11-point dilutions (final concentrations range from 0.78 nM to 46 µM) and the NPC collection at 8-point dilutions (final concentrations range from 0.59 nM to 46 µM). Compounds tested in follow-up screens were assayed at 11-point dilutions. Cells were incubated for 48 hours, followed by addition of 3 µL of CellTiter-Glo (Promega). After a 15 min incubation at room temperature, samples were analyzed for luminescence intensity using a ViewLux High-throughput CCD imager equipped with clear filters.
Potency is read from the fitted curve at half-maximal effect.

Structure (SMILES)	Potency
CCOC(=O)[C@H](CCc1ccccc1)N[C@H]1CS[C@H](c2cccs2)CN(CC(=O)O)C1=O	inactive
CCC(=O)O[C@]1(C(=O)CCl)[C@@H](C)C[C@H]2[C@@H]3CCC4=CC(=O)C=C[C@]4(C)[C@@]3(F)[C@@H](O)C[C@@]21C	inactive
CCc1c2c(nc3ccc(OC(=O)N4CCC(N5CCCCC5)CC4)cc13)-c1cc3c(c(=O)n1C2)COC(=O)[C@]3(O)CC	0.737 µM (active)
O=C(NCC1CN(c2ccc(N3CCOCC3=O)cc2)C(=O)O1)c1ccc(Cl)s1 (configuration not stated)	inactive
CNC(=O)c1cc(Oc2ccc(NC(=O)Nc3ccc(Cl)c(C(F)(F)F)c3)cc2)ccn1	18.5 µM (active)
CNCC[C@H](Oc1cccc2ccccc12)c1cccs1	inactive
CC(C)C[C@H](NC(=O)[C@H](CCc1ccccc1)NC(=O)CN1CCOCC1)C(=O)N[C@@H](Cc1ccccc1)C(=O)N[C@@H](CC(C)C)C(=O)[C@@]1(C)CO1	0.329 µM (active)
COc1nc(N)nc2c1ncn2[C@@H]1O[C@H](CO)[C@@H](O)[C@@H]1O	inactive
CC(C)NCC(O)c1ccc(NS(C)(=O)=O)cc1 (configuration not stated)	inactive
O=NN(CCCl)C(=O)NC1CCCCC1	inactive
CN(C)c1ccc(C(=C2C=CC(=[N+](C)C)C=C2)c2ccc(N(C)C)cc2)cc1	1.85 µM (active)
Cn1nnc2c(C(N)=O)ncn2c1=O	inactive
Nc1[nH]c(=O)ncc1F	inactive
COc1ccc(C(=O)CC(=O)c2ccc(C(C)(C)C)cc2)cc1	inactive
CNNCc1ccc(C(=O)NC(C)C)cc1	inactive
CCOC(=O)c1ccc(C#Cc2ccc3c(c2)C(C)(C)CCS3)nc1	inactive

Structure (SMILES)	Potency
COc1cc2c(Nc3ccc(Br)cc3F)ncnc2cc1OCC1CCN(C)CC1	inactive
CN1CCCC(n2nc(Cc3ccc(Cl)cc3)c3ccccc3c2=O)CC1 (configuration not stated)	inactive
COc1cc2nc(N3CCCN(C)CC3)nc(NC3CCN(Cc4ccccc4)CC3)c2cc1OC	inactive
Cc1cccc(N(C)C(=S)Oc2ccc3ccccc3c2)c1	18.5 µM (active)
CC(C)(C#N)c1cc(Cn2cncn2)cc(C(C)(C)C#N)c1	inactive
CCCCOc1ccc(CC(=O)NO)cc1	inactive
CS(=O)(=O)c1ccc([C@@H](O)[C@@H](CO)NC(=O)C(Cl)Cl)cc1	inactive
CO[C@@]12[C@H](COC(N)=O)C3=C(C(=O)C(C)=C(N)C3=O)N1C[C@@H]1N[C@@H]12	1.31 µM (active)
Oc1c(Cl)cc(Cl)c2cccnc12	18.5 µM (active)
CC(C)(C)C(=O)OCOP(=O)(COCCn1cnc2c(N)ncnc21)OCOC(=O)C(C)(C)C	8.27 µM (active)
CC(C(=O)O)c1ccc2c(c1)CC(=O)c1ccccc1S2 (configuration not stated)	inactive
Nc1nc(=S)c2[nH]cnc2[nH]1	2.61 µM (active)
CC1CC2C3CCC4=CC(=O)C=C[C@]4(C)[C@@]3(F)[C@@H](O)C[C@]2(C)[C@@]1(O)C(=O)CO (some centres not stated)	inactive
NC(=O)c1cccnc1	10.4 µM (active)
C[C@@H](CN1CC(=O)NC(=O)C1)N1CC(=O)NC(=O)C1	inactive
CNS(=O)(=O)CCc1ccc2[nH]cc(C3CCN(C)CC3)c2c1	inactive
